# TEAD-YAP block – TEAD-YAP interaction inhibition, primary screen, TEAD-YAP interaction inhibitor project, luminescence, HEK-TIYL cells; TEAD-Gal4/YAP UAS-luciferase luminescence; inhibition, % at 9.12 µM; actives 1.4% (n = 640,000); AID 1259422, 2018; in the data active = inhibition above about 32%;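 also: 0% = median of test compound wells and 100% = reference inhibitor wells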
# MITF primary – MITF inhibitors, primary screen, biochemical, AlphaScreen, human; actives 0.91% (n = 650,000); AlphaScreen MITF homodimerization, bead proximity signal; inhibition, % at 2.6 µM; AID 1259374, 2018; Microphthalmia-associated transcription factor (Homo sapiens), O75030; in the data active = inhibition above about 50%;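 also: 0% = vehicle wells with protein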
# FBW7 act – FBW7 E3 ligase activators, primary screen, biochemical, AlphaScreen, human. F-box/WD repeat-containing protein 7 (Homo sapiens), Q969H0. AlphaScreen FBW7–phospho-cyclin E peptide binding, activator screen. normalized activity (activation), % at 26.1 µM. actives 0.13% (n = 650,000); in the data active = normalized activity above about 1.9%;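 also: purified mutant Fbw7 with reduced substrate affinity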
# GPR151 ag – activators of human GPR151, primary screen, cell-based, PathHunter beta-arrestin, luminescence | G-protein coupled receptor 151 (Homo sapiens), Q8TDV0 | PathHunter beta-arrestin GPR151 cells | activation, % at 11.2 µM | actives 1% (n = 650,000) | AID 1508602, 2020; in the data active = activation above about 4.9%;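 also: 0% = median of compound wells and 100% = cells with positive control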
# GPR151 confirm – GPR151 activators, triplicate retest, confirmation, cell-based, PathHunter beta-arrestin, luminescence; shares compounds with GPR151 ag; GPR151 PathHunter beta-arrestin cells, 90 min; % of EA-reagent control over plate median; activation, % at 11.2 µM; 6,700 tested, under 10 active;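 active = mean percent activation across replicates above the confirmation screen cutoff of 4.91%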
# GPR119 counter – GPR119 activators in beta-arrestin cells, counter-screen for GPR151 activator project, cell-based, PathHunter beta-arrestin, luminescence, triplicate; shares compounds with GPR151 ag; 90 min; 0 = compound-well median, 100 = enzyme-acceptor control; activation, % at 11.2 µM; actives 0.3% (n = 6,700); AID 1508611, 2020;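 active = mean percent activation in the counterscreen above 29.09%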;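 also: counterscreen on off-target GPR119 to flag nonselective hits from the GPR151 activator screen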
# Target sequence (Q8TDV5 whole entry, looked up): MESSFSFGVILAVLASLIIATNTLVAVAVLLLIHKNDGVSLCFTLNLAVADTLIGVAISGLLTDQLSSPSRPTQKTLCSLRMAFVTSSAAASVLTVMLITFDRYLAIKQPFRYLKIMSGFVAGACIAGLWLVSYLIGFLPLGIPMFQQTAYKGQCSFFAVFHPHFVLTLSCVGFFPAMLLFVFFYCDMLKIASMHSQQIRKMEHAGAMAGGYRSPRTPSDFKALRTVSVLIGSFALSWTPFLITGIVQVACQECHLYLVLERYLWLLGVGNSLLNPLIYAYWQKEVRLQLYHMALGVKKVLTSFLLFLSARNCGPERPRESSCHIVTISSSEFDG
# Numbers without * were called inactive; nt = no result given. Shown are actives, neighbours in structure and some others; about 3.5% of the full set was active somewhere.
SMILES,TEAD-YAP block,MITF primary,FBW7 act,GPR151 ag,GPR151 confirm,GPR119 counter
CCOc1ccc(N2CCn3c2nnc(C(=O)NCc2ccc(Cl)cc2)c3=O)cc1,0.4,4.2,0.1,5.0*,0.0,-10.7
OC(COCc1ccc2c(c1)OCO2)CN1CCN(Cc2ccccc2)CC1 (configuration not stated),1.8,1.2,-0.1,6.9*,0.4,-2.2
O=C(NC(=S)Nc1ccc(-c2nc3ccccc3o2)cc1)c1cncc(Br)c1,-14.6,3.6,0.0,6.1*,0.1,15.0
CC(C)(C)c1ccc(NC(=O)COC(=O)c2ccc([N+](=O)[O-])s2)cc1,-9.8,-5.0,-0.2,6.1*,-0.8,-6.2
Cc1ccc(N2CC(C(=O)Nc3cccc(Br)c3)CC2=O)cc1C (configuration not stated),2.0,-3.3,0.1,-0.3,nt,nt
CC(Cc1cnccn1)NC(=O)CCc1nnc(CCC2CCCCC2)o1 (configuration not stated),4.4,2.4,0.1,1.7,nt,nt
O=C(Cn1c(=O)oc2cc(S(=O)(=O)N3CCCCCC3)ccc21)NC1CCCCC1,0.8,7.5,-0.1,-0.7,nt,nt
CCCCN1C(=O)C(O)=C(C(C)=O)C1c1ccc(OC)cc1OC (configuration not stated),-0.8,10.0,0.0,5.2*,0.7,11.9
Cc1ccc(Nc2nc(N3CCOCC3)nc3c2cnn3C)c(C)c1,-2.4,1.7,-0.1,5.4*,-0.1,3.9
Cc1nc2sc3c(c2c(=O)n1-n1cccc1)CCCC3,-2.7,7.4,-0.1,5.9*,0.1,7.9
N#C/C(=C\c1ccc(OCC(=O)O)cc1)C(N)=S,-6.3,4.4,0.5,6.4*,-0.3,-5.0
Oc1ccc(Cl)cc1/C=N\Nc1nncc(-c2ccccc2)n1,-5.2,-5.3,0.1,7.4*,0.3,-7.9
O=S(=O)(Nc1cccc2cccnc12)c1ccc2ccccc2c1,16.5,12.8,-0.5,-0.1,nt,nt
Cc1cc(C)nc(Nc2n[nH]c(COc3ccccc3)n2)n1,-14.1,5.7,0.1,5.7*,-1.0,-2.3
Cc1ccc(Nc2c(N)c(=O)oc3ccccc23)cc1,-10.4,8.1,0.1,17.4*,-0.1,-4.8
Cc1sc2nc(C(C)C)n3c(=O)n(CC(=O)NCc4ccco4)nc3c2c1C,4.8,13.9,0.2,-0.7,nt,nt
O=c1oc2c3c(ccc2c2c1CCC2)OCN(c1ccc(F)cc1)C3,3.1,5.7,0.0,5.1*,-0.1,-12.3
COc1cc(/C=C2/NC(=O)N(Cc3ccc(F)cc3)C2=O)cc(Cl)c1OC,-12.8,-4.0,0.6,5.2*,0.2,0.0
COc1cccc2ccc(CN3CCN(C4CCN(C(C)C)CC4)C(CCO)C3)nc12 (configuration not stated),-3.1,-1.8,-0.2,9.0*,-0.8,-1.8
NCc1cccc(CNC(=O)c2c[nH]c3cc(-c4cn[nH]c4)ccc23)c1,-11.5,-10.6,-0.3,5.1*,-1.6,-7.4
CCOC(=O)c1cc(Cc2ccccc2)sc1NC(=S)NN1CCOCC1,7.7,-6.5,0.0,0.1,nt,nt
COc1ccccc1NC(=O)CSc1nc2ccsc2c(=O)n1Cc1ccccc1,3.7,-0.2,0.0,6.0*,1.2,9.8
Cc1ccccc1C(NC(=O)C1CCN(C(=O)c2ccno2)CC1)c1ncccc1C (configuration not stated),-1.6,17.3,0.1,0.4,nt,nt
Cc1ccc(C2C3=C(CC(C)(C)CC3=O)Nc3c2c(=O)n(C)c(=O)n3C)cc1 (configuration not stated),0.8,-3.6,-0.5,7.5*,-0.1,-5.5
CCC(CC)C(=O)N1c2cc(C)c(C)cc2-c2c(ssc2=S)C1(C)C,0.8,15.8,0.9,0.1,nt,nt
SMILES,TEAD-YAP block,MITF primary,FBW7 act,GPR151 ag,GPR151 confirm,GPR119 counter
COc1cccc(NC(=O)CSC2=Nc3ccccc3C3=NC(Cc4c[nH]c5ccccc45)C(=O)N23)c1 (configuration not stated),5.1,-8.5,-0.1,-3.0,nt,nt
CCOC(=O)c1cccc(Nc2nc(-c3ccccc3Cl)nc3ccccc23)c1,11.3,2.5,0.0,0.2,nt,nt
NC(=O)C1CCN(Cc2cccc(Cl)c2)CC1,6.7,40.5,0.4,5.1*,1.0,5.6
O=C(CSc1ccc2nnc(-c3cccnc3)n2n1)N1CCCCC1CCn1ccnc1 (configuration not stated),-0.4,30.8,0.7,7.7*,0.7,2.2
c1nc(NCCc2ccc3c(c2)OCCO3)c2ccsc2n1,39.2*,-2.4,-0.1,5.6*,1.6,0.3
CC(C)CNc1ncnc2ccccc12,11.6,-10.8,0.0,2.2,nt,nt
CNC(=O)COC(=O)c1cncc(Br)c1,-6.6,-1.9,-0.1,0.3,nt,nt
CC(=N)c1c(O)c2cc([N+](=O)[O-])ccc2oc1=O,9.0,0.2,-0.2,5.7*,0.1,1.3
O=C(Cn1nnc(-c2ccccc2Cl)n1)N/N=C\c1ccc([N+](=O)[O-])cc1,-2.9,-13.3,-0.1,2.8,nt,nt
Cc1ccc(N(CC(=O)Nc2ccccc2F)S(C)(=O)=O)cc1Cl,12.5,6.3,0.2,14.9*,-0.4,-10.6
Cc1ncn(-c2ccc(Nc3nccc(-c4ccc(C#N)c(N5CCCC5)c4)n3)cc2)n1,30.3,20.5,0.2,-0.9,nt,nt
Cc1ccc(OC(=O)N[C@H]2C[C@H]3C(=O)N[C@@H](C)C(=O)N3C2)cc1,6.5,15.9,0.8,0.9,nt,nt
COc1cc(CN2CCN(c3ccccc3)CC2)cc(OC)c1OC,2.1,43.3,0.0,-1.0,nt,nt
CCn1c(SCC(=O)Nc2cccc(C(=O)O)c2)nnc1-c1cccc(C)c1,0.8,6.6,1.1,-0.2,nt,nt
COC(=O)c1ccc(Nc2nc3ccccc3n3c(C)nnc23)cc1,4.1,-3.2,-0.1,1.9,nt,nt
CC[n+]1c(/C=C2\Sc3ccc(C)cc3N2CCO)ccc2ccccc21,79.8*,18.6,-0.3,5.4*,1.9,7.5
COc1ccccc1NC1=C(Cl)C(=O)N(c2ccc(C)cc2)C1=O,-4.8,10.0,-0.1,1.7,nt,nt
O=C(O)c1ccc(NC(=O)c2ccccc2NC(=O)c2cccc(Br)c2)cc1,10.3,-10.2,-0.3,5.5*,-0.7,-8.1
COC(=O)CCS(=O)(=O)c1ccc(Oc2ccc(S(=O)(=O)CCC(=O)OC)cc2)cc1,14.1,1.1,-0.1,5.7*,0.8,-3.0
O=C(Cc1n[nH]c(=O)c2ccccc12)Nc1ccccn1,-0.3,6.7,0.1,5.4*,-0.4,-6.8
CC(C)CCOC(=O)c1ccc(NC(=O)c2ccncc2)cc1,26.8,-3.4,0.0,-0.3,nt,nt
Cc1ccc(S(=O)(=O)N2CCN(CC3CC=CCC3)CC2)cc1 (configuration not stated),1.0,33.8,0.0,0.2,nt,nt

# High-throughput results deposited in PubChem BioAssay by The Scripps Research Institute Molecular Screening Center.
